In article PMC7862700, “An all-to-all approach to the identification of sequence-specific readers for epigenetic DNA modifications on cytosine”:

What was measured:
Experiment in all cases: DAPPL (digital affinity profiling via proximity ligation, sequencing); 10 mM Tris-HCl pH 7.5, 50 mM NaCl, 1 mM DTT, 4% glycerol, room temperature, 30 min; GST-TFs on glutathione beads, 16-mer random dsDNA library, 0.1% formaldehyde crosslink after washing; high values mean tight binding
FLI1 = molecular target: T1, FLI1 (Homo sapiens, UniProt Q01543 1-452); details: protein: recombinant; tags: N-terminal GST; dsDNA, one strand shown
T1 sequence: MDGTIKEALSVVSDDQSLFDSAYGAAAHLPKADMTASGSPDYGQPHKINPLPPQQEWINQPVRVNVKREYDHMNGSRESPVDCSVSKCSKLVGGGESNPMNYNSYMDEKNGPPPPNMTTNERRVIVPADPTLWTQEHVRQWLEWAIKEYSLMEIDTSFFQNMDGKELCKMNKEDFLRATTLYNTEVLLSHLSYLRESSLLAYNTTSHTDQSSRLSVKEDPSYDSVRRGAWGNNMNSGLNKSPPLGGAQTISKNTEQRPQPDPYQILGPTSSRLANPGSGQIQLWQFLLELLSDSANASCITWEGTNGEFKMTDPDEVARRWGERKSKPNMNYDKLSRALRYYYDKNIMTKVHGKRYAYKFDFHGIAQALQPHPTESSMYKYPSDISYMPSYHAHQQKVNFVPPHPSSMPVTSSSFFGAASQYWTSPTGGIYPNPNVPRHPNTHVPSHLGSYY
Procedure, shortened: (§1)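 A tag-only sample was pooled with DNA-barcoded human transcription factors that had been expressed in yeast as GST fusions and captured on glutathione beads. The pools were incubated for 30 min at room temperature with 200 nmole of a random double-stranded 16-mer DNA library in Tris/NaCl/DTT/glycerol buffer, then washed, crosslinked with 0.1% formaldehyde, proximity-ligated (BsaI/T4 ligase, 1 h, 37 °C), PCR-amplified and sequenced on an Illumina NextSeq500. Binding signal is each hexamer's read frequency for a factor divided by its frequency for the tag-only sample.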

ELK1 = molecular target: T2, ELK1 (Homo sapiens, UniProt P19419 1-428); details: protein: recombinant; tags: N-terminal GST; dsDNA, one strand shown
T2 sequence: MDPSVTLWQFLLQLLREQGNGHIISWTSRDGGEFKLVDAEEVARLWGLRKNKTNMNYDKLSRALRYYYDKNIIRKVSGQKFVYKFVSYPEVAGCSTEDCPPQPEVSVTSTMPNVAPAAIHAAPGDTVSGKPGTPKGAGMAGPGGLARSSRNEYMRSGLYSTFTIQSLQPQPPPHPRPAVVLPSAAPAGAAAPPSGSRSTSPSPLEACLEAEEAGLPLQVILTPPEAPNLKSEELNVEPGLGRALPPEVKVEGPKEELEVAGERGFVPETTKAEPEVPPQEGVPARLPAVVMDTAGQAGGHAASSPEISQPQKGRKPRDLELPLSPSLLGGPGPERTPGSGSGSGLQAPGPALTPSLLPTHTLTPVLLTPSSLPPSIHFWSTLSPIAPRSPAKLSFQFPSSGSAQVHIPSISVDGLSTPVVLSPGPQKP
Procedure, shortened: as §1

GABPA = molecular target: T3, GABPA (Homo sapiens, UniProt Q06546 1-454); details: protein: recombinant; tags: N-terminal GST; dsDNA, one strand shown
T3 sequence: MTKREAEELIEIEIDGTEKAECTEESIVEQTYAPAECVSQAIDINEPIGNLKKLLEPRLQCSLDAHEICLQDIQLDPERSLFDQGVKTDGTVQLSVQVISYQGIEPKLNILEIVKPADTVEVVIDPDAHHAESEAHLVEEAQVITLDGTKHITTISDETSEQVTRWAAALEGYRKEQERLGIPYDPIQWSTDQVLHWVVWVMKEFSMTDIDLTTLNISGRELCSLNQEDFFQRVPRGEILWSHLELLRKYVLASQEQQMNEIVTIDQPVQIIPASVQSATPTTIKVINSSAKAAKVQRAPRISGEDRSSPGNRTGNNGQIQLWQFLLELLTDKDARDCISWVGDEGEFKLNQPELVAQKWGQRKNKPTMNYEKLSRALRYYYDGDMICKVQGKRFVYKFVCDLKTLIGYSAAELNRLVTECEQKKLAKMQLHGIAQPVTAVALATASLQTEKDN
Procedure, shortened: as §1

ERG = molecular target: T4, ERG (Homo sapiens, UniProt P11308 1-479); details: protein: recombinant; tags: N-terminal GST; dsDNA, one strand shown
T4 sequence: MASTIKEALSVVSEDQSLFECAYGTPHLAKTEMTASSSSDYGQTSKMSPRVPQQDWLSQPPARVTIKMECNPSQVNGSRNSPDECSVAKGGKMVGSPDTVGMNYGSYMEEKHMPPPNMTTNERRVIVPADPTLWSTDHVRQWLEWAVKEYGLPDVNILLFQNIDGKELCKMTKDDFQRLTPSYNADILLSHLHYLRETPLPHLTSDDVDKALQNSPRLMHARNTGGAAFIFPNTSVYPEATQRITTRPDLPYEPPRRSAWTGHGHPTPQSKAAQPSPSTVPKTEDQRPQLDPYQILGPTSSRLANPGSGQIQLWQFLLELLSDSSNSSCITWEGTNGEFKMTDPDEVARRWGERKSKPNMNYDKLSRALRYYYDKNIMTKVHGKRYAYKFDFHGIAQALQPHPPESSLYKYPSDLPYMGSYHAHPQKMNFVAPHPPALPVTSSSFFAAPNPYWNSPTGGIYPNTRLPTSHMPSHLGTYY
Procedure, shortened: as §1

ELF1 = ELF1 (Homo sapiens, UniProt P32519 1-619); details: protein: recombinant; tags: N-terminal GST; dsDNA, one strand shown
Procedure, shortened: as §1

EHF = molecular target: T5, EHF (Homo sapiens, UniProt Q9NZC4 1-300); details: protein: recombinant; tags: N-terminal GST; dsDNA, one strand shown
T5 sequence: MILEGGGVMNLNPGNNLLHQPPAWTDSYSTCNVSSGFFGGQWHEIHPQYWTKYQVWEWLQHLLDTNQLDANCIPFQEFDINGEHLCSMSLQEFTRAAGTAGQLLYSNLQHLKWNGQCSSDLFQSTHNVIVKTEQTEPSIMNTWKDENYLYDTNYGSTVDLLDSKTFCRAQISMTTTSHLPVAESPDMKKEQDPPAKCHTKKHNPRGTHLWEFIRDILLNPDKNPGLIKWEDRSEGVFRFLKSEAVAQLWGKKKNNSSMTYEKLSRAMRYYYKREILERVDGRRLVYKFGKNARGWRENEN
Procedure, shortened: as §1

SPI1 = SPI1 (Homo sapiens, UniProt P17947 1-270); details: protein: recombinant; tags: N-terminal GST; dsDNA, one strand shown
Procedure, shortened: as §1

SPIB = SPIB (Homo sapiens, UniProt Q01892 1-262); details: protein: recombinant; tags: N-terminal GST; dsDNA, one strand shown
Procedure, shortened: as §1

ELK3 = molecular target: T6, ELK3 (Homo sapiens, UniProt P41970 1-407); details: protein: recombinant; tags: N-terminal GST; dsDNA, one strand shown
T6 sequence: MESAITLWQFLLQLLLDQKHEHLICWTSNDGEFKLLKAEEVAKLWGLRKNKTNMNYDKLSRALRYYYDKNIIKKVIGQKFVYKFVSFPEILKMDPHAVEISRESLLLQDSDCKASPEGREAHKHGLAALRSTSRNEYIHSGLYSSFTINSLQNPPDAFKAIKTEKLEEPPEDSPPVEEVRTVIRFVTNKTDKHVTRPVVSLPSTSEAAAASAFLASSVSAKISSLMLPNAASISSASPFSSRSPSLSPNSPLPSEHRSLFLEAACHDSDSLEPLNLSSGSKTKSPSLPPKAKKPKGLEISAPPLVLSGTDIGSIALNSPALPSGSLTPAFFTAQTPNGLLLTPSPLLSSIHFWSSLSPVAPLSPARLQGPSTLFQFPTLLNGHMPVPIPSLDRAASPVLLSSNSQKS
Procedure, shortened: as §1

FEV = molecular target: T7, FEV (Homo sapiens, UniProt Q99581 1-238); details: protein: recombinant; tags: N-terminal GST; dsDNA, one strand shown
T7 sequence: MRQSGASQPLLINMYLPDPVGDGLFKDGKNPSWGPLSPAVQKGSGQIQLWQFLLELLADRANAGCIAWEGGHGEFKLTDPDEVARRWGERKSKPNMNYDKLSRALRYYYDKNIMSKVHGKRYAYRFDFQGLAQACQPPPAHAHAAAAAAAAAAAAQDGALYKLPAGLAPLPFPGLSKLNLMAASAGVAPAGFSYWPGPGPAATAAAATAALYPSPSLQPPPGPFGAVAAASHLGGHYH
Procedure, shortened: as §1

ETV5 = ETV5 (Homo sapiens, UniProt P41161 1-510); details: protein: recombinant; tags: N-terminal GST; dsDNA, one strand shown
Procedure, shortened: as §1

HSF1 = HSF1 (Homo sapiens, UniProt Q00613 1-529); details: protein: recombinant; tags: N-terminal GST; chain copies: 3; dsDNA, one strand shown
Procedure, shortened: as §1

SPIC = molecular target: T8, SPIC (Homo sapiens, UniProt Q8N5J4 1-248); details: protein: recombinant; tags: N-terminal GST; dsDNA, one strand shown
T8 sequence: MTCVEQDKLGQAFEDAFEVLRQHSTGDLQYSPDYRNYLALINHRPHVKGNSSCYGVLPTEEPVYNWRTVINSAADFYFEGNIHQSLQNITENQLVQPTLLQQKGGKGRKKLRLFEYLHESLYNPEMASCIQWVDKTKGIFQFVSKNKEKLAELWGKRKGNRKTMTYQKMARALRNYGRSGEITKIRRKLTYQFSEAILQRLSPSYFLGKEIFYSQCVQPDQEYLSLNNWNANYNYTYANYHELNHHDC
Procedure, shortened: as §1

ELF4 = ELF4 (Homo sapiens, UniProt Q99607 1-663); details: protein: recombinant; tags: N-terminal GST; dsDNA, one strand shown
Procedure, shortened: as §1

ELK4 = molecular target: T9, ELK4 (Homo sapiens, UniProt P28324-2 1-405); details: protein: recombinant; tags: N-terminal GST; dsDNA, one strand shown
T9 sequence: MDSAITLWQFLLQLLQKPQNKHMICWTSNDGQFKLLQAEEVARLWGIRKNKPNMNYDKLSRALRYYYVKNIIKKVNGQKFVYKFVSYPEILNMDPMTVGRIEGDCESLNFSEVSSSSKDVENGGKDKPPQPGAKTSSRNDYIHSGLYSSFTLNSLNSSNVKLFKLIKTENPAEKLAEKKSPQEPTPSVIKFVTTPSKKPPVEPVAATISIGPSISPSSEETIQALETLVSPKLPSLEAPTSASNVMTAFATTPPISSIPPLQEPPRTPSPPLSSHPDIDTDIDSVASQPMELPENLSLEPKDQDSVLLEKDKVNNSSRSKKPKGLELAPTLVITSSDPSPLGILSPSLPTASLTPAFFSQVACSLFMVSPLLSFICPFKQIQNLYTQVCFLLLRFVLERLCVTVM
Procedure, shortened: as §1

ETV2 = molecular target: T10, ETV2 (Homo sapiens, UniProt O00321 1-342); details: protein: recombinant; tags: N-terminal GST; dsDNA, one strand shown
T10 sequence: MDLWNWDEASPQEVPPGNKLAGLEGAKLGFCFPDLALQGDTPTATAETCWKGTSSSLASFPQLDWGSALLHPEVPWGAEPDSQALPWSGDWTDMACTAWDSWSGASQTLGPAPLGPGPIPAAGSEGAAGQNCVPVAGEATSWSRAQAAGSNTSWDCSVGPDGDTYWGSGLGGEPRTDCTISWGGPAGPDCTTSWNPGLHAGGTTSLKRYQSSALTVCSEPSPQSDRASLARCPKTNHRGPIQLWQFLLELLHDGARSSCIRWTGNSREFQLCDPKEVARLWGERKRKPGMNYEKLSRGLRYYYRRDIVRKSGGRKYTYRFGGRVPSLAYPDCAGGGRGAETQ
Procedure, shortened: as §1

ELF3 = molecular target: T11, ELF3 (Homo sapiens, UniProt P78545 1-371); details: protein: recombinant; tags: N-terminal GST; dsDNA, one strand shown
T11 sequence: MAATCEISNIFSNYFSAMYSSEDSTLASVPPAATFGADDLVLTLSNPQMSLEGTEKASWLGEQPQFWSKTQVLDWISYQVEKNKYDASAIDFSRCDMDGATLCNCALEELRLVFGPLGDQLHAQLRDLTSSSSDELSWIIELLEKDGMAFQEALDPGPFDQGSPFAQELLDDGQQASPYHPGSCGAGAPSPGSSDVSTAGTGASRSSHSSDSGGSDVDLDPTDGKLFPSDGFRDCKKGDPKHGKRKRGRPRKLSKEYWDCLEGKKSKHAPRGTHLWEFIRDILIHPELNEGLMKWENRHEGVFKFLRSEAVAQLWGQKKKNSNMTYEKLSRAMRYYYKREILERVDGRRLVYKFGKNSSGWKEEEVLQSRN
Procedure, shortened: as §1

CRX = CRX (Homo sapiens, UniProt O43186 1-299); details: protein: recombinant; tags: N-terminal GST; dsDNA, one strand shown
Procedure, shortened: as §1

ETV1 = ETV1 (Homo sapiens, UniProt P50549 1-477); details: protein: recombinant; tags: N-terminal GST; dsDNA, one strand shown
Procedure, shortened: as §1

ETV1, sequence (P50549 whole entry): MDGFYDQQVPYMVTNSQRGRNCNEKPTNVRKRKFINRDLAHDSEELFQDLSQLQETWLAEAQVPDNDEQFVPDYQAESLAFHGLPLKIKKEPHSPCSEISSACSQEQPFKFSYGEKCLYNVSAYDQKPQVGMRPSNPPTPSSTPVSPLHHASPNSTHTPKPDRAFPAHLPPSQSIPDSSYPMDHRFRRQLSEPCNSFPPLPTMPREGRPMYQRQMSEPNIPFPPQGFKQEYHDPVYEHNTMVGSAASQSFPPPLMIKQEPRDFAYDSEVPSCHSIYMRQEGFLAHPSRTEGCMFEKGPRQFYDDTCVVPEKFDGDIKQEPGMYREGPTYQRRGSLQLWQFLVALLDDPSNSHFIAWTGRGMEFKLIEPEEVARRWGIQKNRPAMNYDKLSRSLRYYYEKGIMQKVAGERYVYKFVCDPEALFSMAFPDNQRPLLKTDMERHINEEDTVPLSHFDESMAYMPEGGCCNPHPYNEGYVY
ETV5, sequence (P41161 whole entry): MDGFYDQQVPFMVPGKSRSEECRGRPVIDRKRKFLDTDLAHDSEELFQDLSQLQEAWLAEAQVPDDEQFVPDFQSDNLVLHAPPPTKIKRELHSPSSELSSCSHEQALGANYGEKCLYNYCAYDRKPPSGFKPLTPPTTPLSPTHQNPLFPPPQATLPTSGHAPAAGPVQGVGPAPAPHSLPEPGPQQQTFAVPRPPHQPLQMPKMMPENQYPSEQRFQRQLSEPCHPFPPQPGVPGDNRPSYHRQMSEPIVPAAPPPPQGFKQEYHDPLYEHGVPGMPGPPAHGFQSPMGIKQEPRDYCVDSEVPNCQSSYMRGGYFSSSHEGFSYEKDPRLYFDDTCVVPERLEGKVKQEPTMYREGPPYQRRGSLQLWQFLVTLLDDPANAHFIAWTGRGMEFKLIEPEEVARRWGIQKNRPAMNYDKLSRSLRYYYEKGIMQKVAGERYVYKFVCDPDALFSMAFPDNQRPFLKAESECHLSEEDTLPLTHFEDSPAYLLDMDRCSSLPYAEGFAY
SPIB, sequence (Q01892 whole entry): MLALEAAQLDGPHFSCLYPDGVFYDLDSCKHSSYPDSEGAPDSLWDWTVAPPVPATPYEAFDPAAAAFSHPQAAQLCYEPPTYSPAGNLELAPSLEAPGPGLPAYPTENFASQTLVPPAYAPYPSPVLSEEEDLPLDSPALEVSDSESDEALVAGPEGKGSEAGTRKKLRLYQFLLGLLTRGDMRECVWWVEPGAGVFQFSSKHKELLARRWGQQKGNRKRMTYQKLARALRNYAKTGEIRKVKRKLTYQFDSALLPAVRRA
ELF1, sequence (P32519 whole entry): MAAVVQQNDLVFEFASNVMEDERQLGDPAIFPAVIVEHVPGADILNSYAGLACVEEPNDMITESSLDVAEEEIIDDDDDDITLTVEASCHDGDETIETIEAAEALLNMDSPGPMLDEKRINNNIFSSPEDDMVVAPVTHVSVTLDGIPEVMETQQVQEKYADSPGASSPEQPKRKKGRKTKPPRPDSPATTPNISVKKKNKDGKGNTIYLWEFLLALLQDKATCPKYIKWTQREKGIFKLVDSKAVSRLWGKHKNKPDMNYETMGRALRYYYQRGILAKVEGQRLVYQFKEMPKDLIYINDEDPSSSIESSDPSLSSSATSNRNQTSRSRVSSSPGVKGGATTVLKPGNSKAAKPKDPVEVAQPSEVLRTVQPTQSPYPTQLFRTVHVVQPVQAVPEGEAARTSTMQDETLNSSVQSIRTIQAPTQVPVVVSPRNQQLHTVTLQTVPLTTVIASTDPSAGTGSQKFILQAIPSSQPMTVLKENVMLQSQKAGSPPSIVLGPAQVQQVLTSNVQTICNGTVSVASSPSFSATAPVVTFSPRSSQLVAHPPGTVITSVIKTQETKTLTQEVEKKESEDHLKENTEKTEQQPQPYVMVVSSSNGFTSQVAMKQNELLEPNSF
HSF1, sequence (Q00613 whole entry): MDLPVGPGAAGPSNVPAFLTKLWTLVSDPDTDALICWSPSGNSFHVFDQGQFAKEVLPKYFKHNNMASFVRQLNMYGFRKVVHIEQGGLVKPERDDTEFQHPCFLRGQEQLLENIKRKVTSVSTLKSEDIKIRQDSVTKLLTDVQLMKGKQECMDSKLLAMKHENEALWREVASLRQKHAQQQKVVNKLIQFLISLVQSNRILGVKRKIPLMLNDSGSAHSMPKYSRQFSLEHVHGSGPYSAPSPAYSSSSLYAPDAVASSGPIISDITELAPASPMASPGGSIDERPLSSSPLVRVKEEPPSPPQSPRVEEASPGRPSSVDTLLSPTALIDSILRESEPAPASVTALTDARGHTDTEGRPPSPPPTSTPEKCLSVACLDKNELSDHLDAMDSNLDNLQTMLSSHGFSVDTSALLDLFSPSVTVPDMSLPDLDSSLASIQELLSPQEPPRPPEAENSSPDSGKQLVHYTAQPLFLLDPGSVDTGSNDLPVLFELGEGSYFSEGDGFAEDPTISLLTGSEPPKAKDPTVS
ELF4, sequence (Q99607 whole entry): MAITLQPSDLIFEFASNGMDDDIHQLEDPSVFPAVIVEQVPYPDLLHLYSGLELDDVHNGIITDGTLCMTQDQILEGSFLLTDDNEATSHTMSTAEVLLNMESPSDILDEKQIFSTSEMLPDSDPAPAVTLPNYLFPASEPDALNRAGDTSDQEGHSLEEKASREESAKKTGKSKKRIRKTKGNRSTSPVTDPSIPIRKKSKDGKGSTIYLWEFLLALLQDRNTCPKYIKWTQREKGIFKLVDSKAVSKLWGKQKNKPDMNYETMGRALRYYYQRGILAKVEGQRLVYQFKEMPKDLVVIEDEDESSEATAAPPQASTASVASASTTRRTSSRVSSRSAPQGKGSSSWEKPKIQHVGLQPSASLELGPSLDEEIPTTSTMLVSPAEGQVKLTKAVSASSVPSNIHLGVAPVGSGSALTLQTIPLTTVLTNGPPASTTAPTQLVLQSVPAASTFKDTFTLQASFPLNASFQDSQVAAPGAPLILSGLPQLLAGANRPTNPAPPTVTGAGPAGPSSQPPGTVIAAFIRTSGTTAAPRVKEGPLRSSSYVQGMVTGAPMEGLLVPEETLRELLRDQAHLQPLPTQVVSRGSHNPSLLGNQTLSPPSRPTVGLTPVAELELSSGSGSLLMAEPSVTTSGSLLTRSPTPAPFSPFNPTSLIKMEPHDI
CRX, sequence (O43186 whole entry): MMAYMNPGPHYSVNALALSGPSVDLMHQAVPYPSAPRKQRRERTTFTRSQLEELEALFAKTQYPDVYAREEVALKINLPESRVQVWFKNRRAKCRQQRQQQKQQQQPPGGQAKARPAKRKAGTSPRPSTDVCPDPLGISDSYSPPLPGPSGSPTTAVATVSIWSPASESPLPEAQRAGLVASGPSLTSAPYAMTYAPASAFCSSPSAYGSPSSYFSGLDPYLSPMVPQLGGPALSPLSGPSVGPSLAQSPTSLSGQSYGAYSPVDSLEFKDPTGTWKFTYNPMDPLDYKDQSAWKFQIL

**Q.** Which results are given for CGGCTT?
**A.** binding signal (FLI1): 1.17 fold enrichment (6-mer frequency, TF over GST control); binding signal (ELK1): 1.2 fold enrichment (6-mer frequency, TF over GST control); binding signal (GABPA): 1.12 fold enrichment (6-mer frequency, TF over GST control); binding signal (ERG): 1.19 fold enrichment (6-mer frequency, TF over GST control); binding signal (ELF1): 1.13 fold enrichment (6-mer frequency, TF over GST control); binding signal (EHF): 1.13 fold enrichment (6-mer frequency, TF over GST control); binding signal (SPI1): 1.17 fold enrichment (6-mer frequency, TF over GST control); binding signal (SPIB): 1.18 fold enrichment (6-mer frequency, TF over GST control); binding signal (ELK3): 1.12 fold enrichment (6-mer frequency, TF over GST control); binding signal (FEV): 1.14 fold enrichment (6-mer frequency, TF over GST control); binding signal (ETV5): 1.16 fold enrichment (6-mer frequency, TF over GST control); binding signal (HSF1): 1.35 fold enrichment (6-mer frequency, TF over GST control); binding signal (SPIC): 1.13 fold enrichment (6-mer frequency, TF over GST control); binding signal (ELF4): 1.1 fold enrichment (6-mer frequency, TF over GST control); binding signal (ELK4): 1.09 fold enrichment (6-mer frequency, TF over GST control); binding signal (ETV2): 1.27 fold enrichment (6-mer frequency, TF over GST control); binding signal (ELF3): 1.15 fold enrichment (6-mer frequency, TF over GST control); binding signal (CRX): 1.95 fold enrichment (6-mer frequency, TF over GST control); binding signal (ETV1): 1.2 fold enrichment (6-mer frequency, TF over GST control)
